Median seed-adjusted z-score data for 109 sequences are collected here from PubChem BioAssay AID1347426 (Functional Genomics Laboratory (NCATS/FGL), 2020).

The campaign covered roughly 31,000 sequences. About 1,400 (4.5%) were called active. This excerpt belongs to a sample that is enriched for actives. Unmarked numbers belong to inactive results.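 How the source made its calls: active means median seed-adjusted z-score above 1 or below -1; inactive means the rest.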

The nature of this test: Novel Modifiers of Survival Motor Neuron (SMN) Protein: Gene Identification via Genome-wide siRNA Screen.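 Further: luminescence tracks full-length SMN protein made from the SMN2 reporter.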 As to conditions: HEK293T SMN2-luciferase reporter, siRNA knockdown, 72 h; actives lie on both sides. The essentials:
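Each of three siRNAs per gene is reverse-transfected (1 pmol) into reporter HEK293T cells whose luciferase output tracks SMN protein level. After 72 h culture, ONE-Glo luminescence is control-normalized, log10-transformed and MAD-standardized; Common Seed Analysis deprioritizes seed-driven hits.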
For orientation: A reporter such as luciferase makes a cellular process visible.
Consider UCAUCUUCUUUGACCCAGATT against HNF4A, for which the median seed-adjusted z-score is -0.0274.

With GCGCAGACGUGAUUGUCAATT against DAO, the median seed-adjusted z-score is -0.00887.

Turning to CAGAUGAAAUACUACUUCUTT against ARD1A, the median seed-adjusted z-score is -1.05 (active).

Take CUCACAACAAAUUACUUAATT against CYP2C9: the median seed-adjusted z-score is 0.246.

With GCAUUCACCAGAACGAGAATT against RIMS1, the median seed-adjusted z-score is 0.

In the case of GGGUGGGUUACAUAGCACATT against CLDN19, the median seed-adjusted z-score is 0.

In the case of CUAUAGCAAGUGAACUAAATT against COG5, the median seed-adjusted z-score was -0.0609.

Consider GCUCUAAACCAGAACGGGATT against ARAP3, for which the median seed-adjusted z-score was -0.00876.

Take GCUUCAUGACAUCCGCAAATT against CTSL3: the median seed-adjusted z-score is 1.07 (active).

Take GGACAUGUGCGUCUACCGATT against HOXD13: the median seed-adjusted z-score was 0.116.

For GGAGUUAUAUUUAGUGAUATT against ABCA10, the median seed-adjusted z-score was -0.104.

With CCAACAAUUUAGUAGUUAUTT against TBP, the median seed-adjusted z-score is -1.25 (active).

Regarding GCUAAAGAGAGAUAUGGAATT against DARS, the median seed-adjusted z-score was 0.

CAAUCACCGCUGUGGUAAATT against UCP1: the median seed-adjusted z-score is -0.0744.

As to GAUGCAUGUUUGUAAAAAUTT against KCNJ6, the median seed-adjusted z-score is -1.6 (active).

With CUUUCACACUCGACACUGATT against HOXA2, the median seed-adjusted z-score was 0.335.

With GGAUUAAUCCACGAAUUGATT against EGF, the median seed-adjusted z-score is 0.00831.

With GACUCAUACCAAUCACGAATT against JMJD1A, the median seed-adjusted z-score was 0.466.

For CCAUGUUCAUCAAAACUCUTT against ARHGAP1, the median seed-adjusted z-score was -1.14 (active).

For the sequence GGACAUUCAAUUCAAACCATT against SMAD4, the median seed-adjusted z-score is 0.0746.

In the case of GCCUAUCCUAGAACCAUCATT against KLK14, the median seed-adjusted z-score was -0.0998.

On to GCACUUGUAUAAUCAGACUTT against MRLC2, for which the median seed-adjusted z-score was -0.492.

As for GAGUGUAACUGCAACCAGATT against NTNG2, the median seed-adjusted z-score was 0.403.

Regarding CGAGAUAACUACUUUCGGATT against RALB, the median seed-adjusted z-score is -0.534.

Take UGCCCGUCAUUGUCUCCAATT against KCNA7: the median seed-adjusted z-score is 0.394.

Regarding CAAAAUCCUUUGUGAGUAATT against GPR174, the median seed-adjusted z-score is -0.324.

As to CAUUGGGCCUAGAAAUUCATT against CNKSR1, the median seed-adjusted z-score is 0.217.

Take GCCGAAUCCUGAAGAGACATT against QTRTD1: the median seed-adjusted z-score is 0.377.

With GCCCUUGCCUUAUUGCUGATT against MED20, the median seed-adjusted z-score was -1.66 (active).

Regarding GUGUCGUACUCACAUCCAUTT against PTCH2, the median seed-adjusted z-score is -0.191.

On to CCAUGACAACUUUCACUGATT against AGFG2, for which the median seed-adjusted z-score is -0.289.

As for CCAAACGAUUUAUACCUAATT against IPMK, the median seed-adjusted z-score is -0.00138.

Consider GAGUGUUCAGCAAACCGUATT against MED20, for which the median seed-adjusted z-score was -1.66 (active).

On to GGAUCGAACCCAUGGAUCATT against ROCK2, for which the median seed-adjusted z-score was -0.149.

GGUGAGAUGUGGUCUAUAUTT against HES7: the median seed-adjusted z-score was -0.286.

For CGGCUGGGUCUGUACCAAATT against TLX2, the median seed-adjusted z-score is -0.182.

Regarding GGCACUAUUCUGCUAAGAATT against RAPGEF5, the median seed-adjusted z-score was 0.529.

Take CGGACCCGCUGAGACAUUATT against HOXB6: the median seed-adjusted z-score is -0.168.

AGUAAUAGUUCAAACCUUUTT against ZNF664: the median seed-adjusted z-score is 1.08 (active).

Regarding GCUCCUUGCUACCAUAGUATT against CCBP2, the median seed-adjusted z-score was -0.0896.

As for CAUCAGGAAUUACGGGACATT against GPR123, the median seed-adjusted z-score was 0.

As to ACCUGACCGUGUCGCUAUATT against DHRSX, the median seed-adjusted z-score was -0.686.

On to GGACAAGGGAUUAAUAGUATT against ARID1A, for which the median seed-adjusted z-score was -1.14 (active).

On to GCAAGUCCCGCAAAAAGAATT against NEIL1, for which the median seed-adjusted z-score was -0.168.

For CAGUGCUGUUAGAAUAAAATT against ZNHIT1, the median seed-adjusted z-score is -0.497.

As for CACUCAGACGGGACGUUCATT against SCT, the median seed-adjusted z-score was -0.454.

For the sequence CAAAGUCCAUGGAGUCUUUTT against RASA4, the median seed-adjusted z-score was -1.11 (active).

On to GGAGGUGACCUUCCAGGAATT against RAB17, for which the median seed-adjusted z-score is 0.473.

In the case of GGGUGGAGGUGUACUAUGATT against LOXL2, the median seed-adjusted z-score was 0.177.

As to GAGGAACAGGAAUAACAUUTT against GCG, the median seed-adjusted z-score was -1.18 (active).

For CUUUUUACGUGAGCGUAUATT against NAP1L1, the median seed-adjusted z-score is 0.263.

Turning to CCAGUGUACUCAGUCUAUUTT against STAM2, the median seed-adjusted z-score is -0.24.

As to GCCUGUCCCUAGCAUUGUUTT against CES2, the median seed-adjusted z-score was -0.47.

Turning to ACCUUGGUGUUGGACCUCATT against RNF26, the median seed-adjusted z-score is 0.359.

Turning to CGGGCAUUCUUAUUAGUCATT against SLC2A2, the median seed-adjusted z-score was -0.498.

Regarding CUGCAAGACUUGGAGCUAATT against HDLBP, the median seed-adjusted z-score was -1.18 (active).

For GCCUAUAGAGGAUCAGUUATT against PCMTD1, the median seed-adjusted z-score was 0.0312.

Consider CUAACGUAGAGGAAGCAUUTT against RAB11B, for which the median seed-adjusted z-score is -0.857.

As to ACAUGACCAUGGAAGCUGATT against HIPK4, the median seed-adjusted z-score was 0.

For the sequence CCUCAUAAGUGUAAGAUAUTT against ZNF799, the median seed-adjusted z-score is -1.02 (active).

In the case of CGAUGGGUAUGAGCCUGGATT against ATHL1, the median seed-adjusted z-score is 0.

Consider GAAUCUAUGAGCUUCGAAATT against PSMB5, for which the median seed-adjusted z-score is -1.37 (active).

With GAAUCACCAGCUAAACUAUTT against STARD6, the median seed-adjusted z-score is 0.0605.

With CGACAAGCCCAAUGUUUAUTT against SSU72, the median seed-adjusted z-score was -1.64 (active).

As to AGCUUGAAAUCUCAUGGAATT against SPINK5L2, the median seed-adjusted z-score is 0.482.

Consider GCUGCUGAAAGAUAUGAAATT against SPCS3, for which the median seed-adjusted z-score was 0.417.

GCGUUGGUCGGGAUGAUUATT against P2RY10: the median seed-adjusted z-score is -0.432.

Take CCAUGCUGGAGAUCAAGAATT against PRKAG3: the median seed-adjusted z-score is -1.03 (active).

Turning to GAUCCACCUUAUACUCAUATT against EPS8, the median seed-adjusted z-score is 0.

GUGACCAUCUUGGACAUUATT against CELSR1: the median seed-adjusted z-score is -0.466.

As for GGAUGAGAAAGUCGUGAAATT against TSHZ2, the median seed-adjusted z-score was -0.361.

For AAGUGACUCUAGUCGUUUATT against REM2, the median seed-adjusted z-score was 0.109.

For the sequence GCAAGACAAGUGAAGUCAATT against CNBP, the median seed-adjusted z-score is -1.14 (active).

As to CUCUGAACAUCAACCCGGATT against DMRTB1, the median seed-adjusted z-score was -0.393.

On to CAAUGAUCAUGGACCGUUUTT against CPEB3, for which the median seed-adjusted z-score was 0.086.

Turning to GAAUGGGUCUUGUAAAUCATT against PPAT, the median seed-adjusted z-score is -1.51 (active).

In the case of CCAGACCUCAUGUCACAGATT against ZNF777, the median seed-adjusted z-score was 0.128.

Regarding GCAAUGUGGUCAAGACGGATT against INHBE, the median seed-adjusted z-score was 0.172.

Consider GGCUCAAGGGCUUUGCUGATT against ADSSL1, for which the median seed-adjusted z-score is 0.0976.

With GGGUCCUGUUCAUAAAGGATT against KCTD10, the median seed-adjusted z-score was -0.506.

Consider CUCCGUAUCAUAGAUGUAATT against PCDHB3, for which the median seed-adjusted z-score was 0.304.

GCAGCCUUGUCAUCGACAATT against PDLIM1: the median seed-adjusted z-score is -0.189.

Consider GACCUGGGCAGAUUCCAAATT against MMP9, for which the median seed-adjusted z-score was -1.15 (active).

For the sequence GCAGGUCAAAUUUCCAUAATT against ZNF175, the median seed-adjusted z-score is -0.0194.

For the sequence GAAUCAAUAUAAUCUAGCATT against UBE2Q2, the median seed-adjusted z-score is 0.146.

As to GGAUGUUUUUCGAAGGAUATT against RHEB, the median seed-adjusted z-score was -0.387.

As for GCACGCGGCUAUACAAUCATT against SLC25A34, the median seed-adjusted z-score is -0.256.

For GGAGAAAGGAUCACGCUAATT against KCTD1, the median seed-adjusted z-score was 0.

For the sequence GGAUGUCAACUGUGCUUUUTT against MED24, the median seed-adjusted z-score was -2.3 (active).

Regarding GGAAAUAUGCGGCUACGGATT against NADSYN1, the median seed-adjusted z-score is 0.217.

Consider GGAUGUAGCUGUCAACUGUTT against HSD17B10, for which the median seed-adjusted z-score is -0.355.

For the sequence GGGUGAUCUUGAUACUGCATT against TOP2B, the median seed-adjusted z-score was 0.225.

GAAUAUGAGUACCUAGAUUTT against SELPLG: the median seed-adjusted z-score was 0.0378.

For CGGGUAUUGUGGGACUGAATT against USP39, the median seed-adjusted z-score is 0.821.

As for CAUCAUCUCUGGAACUCUUTT against ALAS2, the median seed-adjusted z-score was -0.142.

Take GUGUAUUACCUGAGAAUCATT against CYP24A1: the median seed-adjusted z-score was 0.136.

Regarding GCAUGUAAUGAGUAUCACATT against MRS2, the median seed-adjusted z-score was 1.38 (active).

On to GCAUGUACGACCAAUGUAATT against NR3C1, for which the median seed-adjusted z-score was -0.47.

As for GCCUCUUGCUAGGCAUAGCTT against CLDN15, the median seed-adjusted z-score is 0.973.

As for GGAUCAUCAUGGAAUUGUATT against PTK2B, the median seed-adjusted z-score is 1.71 (active).

CCUCAUGUCGGGCAUCUUATT against EGR4: the median seed-adjusted z-score is 0.

On to GAUCGAAUCUUUAAGGUCUTT against EIF2C1, for which the median seed-adjusted z-score was 0.215.

Take CUACAAAAGUUUUUCCAGATT against COX7A2L: the median seed-adjusted z-score was 0.

On to GGACCCAAGUCUUGCUGCATT against CARD18, for which the median seed-adjusted z-score was 0.568.

Take CGAAGGCCUUGUGAACAGATT against FOSL1: the median seed-adjusted z-score was -0.431.

With CGGCCCUCCUCUGAAAAGATT against POU4F2, the median seed-adjusted z-score is 1.46 (active).

On to CUUGCAAUGUCGAAGCUUATT against CDH8, for which the median seed-adjusted z-score was 0.169.

As for CCUUCUCCGUGAUUGAGGATT against LGI4, the median seed-adjusted z-score was -0.239.

Regarding CACUUUUUAUAUUUACGUATT against TSPAN4, the median seed-adjusted z-score is 0.417.
